Inconclusive results are not listed. Activity calls are given as the source filed them. Unless noted, calls follow the shape of the dose curve; as a rule, active = well fitted curve in either direction with a large enough effect (not every such curve was filed as active); inconclusive = small, poorly fitted or top-dose-only effect, or another doubt; inactive = flat fitted curve, though single readings scatter.
What was measured:
[1] = biological target: Lysosomal acid glucosylceramidase (Homo sapiens) (UniProt P04062); experiment: Glucocerebrosidase-p2 (AID 348; in the data active = potency below about 10 µM; also: potency is read from the fitted curve at half-maximal effect); details: purified GBA, blue fluorogenic substrate, 40 min
Lysosomal acid glucosylceramidase (Homo sapiens), sequence (P04062 whole entry, looked up): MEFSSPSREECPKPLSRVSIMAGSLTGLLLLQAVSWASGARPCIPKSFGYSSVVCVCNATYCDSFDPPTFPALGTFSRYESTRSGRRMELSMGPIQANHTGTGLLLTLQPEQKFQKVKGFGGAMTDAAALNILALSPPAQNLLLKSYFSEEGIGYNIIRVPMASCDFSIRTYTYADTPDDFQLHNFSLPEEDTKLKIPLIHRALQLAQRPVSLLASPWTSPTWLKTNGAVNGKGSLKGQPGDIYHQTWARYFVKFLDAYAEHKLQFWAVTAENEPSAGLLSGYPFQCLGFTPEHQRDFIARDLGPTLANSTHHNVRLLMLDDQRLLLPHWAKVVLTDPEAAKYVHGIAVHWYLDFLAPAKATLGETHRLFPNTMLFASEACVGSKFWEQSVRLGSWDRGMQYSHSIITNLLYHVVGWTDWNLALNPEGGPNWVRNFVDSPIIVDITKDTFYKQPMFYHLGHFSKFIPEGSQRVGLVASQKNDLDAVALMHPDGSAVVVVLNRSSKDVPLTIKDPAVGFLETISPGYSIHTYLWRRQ
Procedure, shortened: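 Normal human glucocerebrosidase (0.2 nM) with blue fluorogenic substrate (80 uM final) in citrate/phosphate pH 5.9 with 10mM sodium taurocholate, 0.01% tween-20; 40 min RT, NaOH/glycine stop; fluorescence Ex 365/Em 440; AC50 from a titration from 0.6 nM upwards.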

[2] = AP1 Signaling Pathway (AID 357); details: ME-180 AP-1-bla reporter, EGF-induced, beta-lactamase ratio, 5 h; at 7.69 µM (top of the series) unless noted;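 also: ME-180 reporter cells stimulated with EGF at its EC50 level; % is scaled to controls: 0 for no effect and ±100 for the full control effect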
Procedure, shortened: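 In this screen, ME-180 cells in Opti-MEM with 0.5% dialyzed FBS received EC50 EGF and compound titrations for 5 h. AP-1 reporter beta-lactamase was detected via CCF4 ratio, giving AC50 for positive and negative modulators.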

[3] = biological target: Cytochrome P450 1A2 (Homo sapiens) (UniProt P05177); experiment: p450-cyp1a2 (AID 410; calls by dose curve; also: potency is read from the fitted curve at half-maximal effect;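 as to activity change, negative = inhibition: -100% = full effect of reference inhibitor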); details: recombinant CYP1A2, luciferin-ME demethylation, luminescence; series mostly up to 57 µM
Cytochrome P450 1A2 (Homo sapiens), sequence (P05177 whole entry, looked up): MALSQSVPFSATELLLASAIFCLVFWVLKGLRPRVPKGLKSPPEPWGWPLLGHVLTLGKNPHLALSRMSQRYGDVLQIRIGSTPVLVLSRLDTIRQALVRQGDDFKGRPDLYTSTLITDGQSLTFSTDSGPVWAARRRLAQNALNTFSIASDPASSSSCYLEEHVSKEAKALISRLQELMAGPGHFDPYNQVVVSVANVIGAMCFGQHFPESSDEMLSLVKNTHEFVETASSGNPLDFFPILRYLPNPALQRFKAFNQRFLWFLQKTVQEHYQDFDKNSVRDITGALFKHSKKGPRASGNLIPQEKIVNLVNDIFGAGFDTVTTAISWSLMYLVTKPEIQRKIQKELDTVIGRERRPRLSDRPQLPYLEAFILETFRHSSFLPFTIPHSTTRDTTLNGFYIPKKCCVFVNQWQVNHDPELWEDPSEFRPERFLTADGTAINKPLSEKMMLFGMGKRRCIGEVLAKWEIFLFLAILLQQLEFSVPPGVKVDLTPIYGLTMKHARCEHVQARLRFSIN
Procedure, shortened: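 20nM CYP1A2, 100uM Luciferin-ME (=Km), 100mM KPO4; cpd 10 min RT; +NADPH regen, 60 min RT; stop/detect 20 min; luminescence. Normalized to furafylline 57 uM = full inhibition.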

[4] = NFAT Signaling Pathway (AID 444); details: Jurkat NFAT-bla M1, carbachol, beta-lactamase ratio, 5 h; at 7.69 µM (top of the series) unless noted;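 also: carbachol stimulus at about its EC50 of 1 µM final; % is scaled to controls: 0 for no effect and ±100 for the full control effect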
Procedure, shortened: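 Jurkat cells carrying an NFAT-driven β-lactamase reporter and co-transfected muscarinic M1 receptor were treated with compound plus carbachol (1 uM final, an EC50 level) for 5 h at 37 °C. CCF4 loading followed for 1 h at RT; 460/530 nm ratio gave %activity.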

[5] = Stat Signaling Pathway (AID 446); details: ME-180 (cervical carcinoma) SIE beta-lactamase reporter, IL-6 stimulated, 5 h; at 7.69 µM (top of the series) unless noted;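 also: ME-180 cervical cancer cells given 40 pM IL-6 alongside compound; SIE-controlled beta-lactamase reporter measured as 460/530 nm FRET emission ratio; % is scaled to controls: 0 for no effect and ±100 for the full control effect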
Procedure, shortened: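 Emission at 460 and 530 nm (excitation 405 nm) reports SIE-controlled beta-lactamase in ME-180 cells. Cells received compound with 40 pM IL-6 for 5 hrs at 37 C; data scaled between 300 pM IL-6 and 125 nM JAK-inhibitor controls.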

[6] = biological target: Glucocorticoid receptor (Homo sapiens) (UniProt P04150); experiment: GR-GFP Redistribution (AID 450;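 active = compounds whose dose series gives a full or clear partial fitted curve of increased nuclear translocation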; also: potency is read from the fitted curve at half-maximal effect); details: U2OS GR-GFP nuclear translocation, laser cytometry, 2 h
Glucocorticoid receptor (Homo sapiens), sequence (P04150 whole entry, looked up, the tested form may be a part): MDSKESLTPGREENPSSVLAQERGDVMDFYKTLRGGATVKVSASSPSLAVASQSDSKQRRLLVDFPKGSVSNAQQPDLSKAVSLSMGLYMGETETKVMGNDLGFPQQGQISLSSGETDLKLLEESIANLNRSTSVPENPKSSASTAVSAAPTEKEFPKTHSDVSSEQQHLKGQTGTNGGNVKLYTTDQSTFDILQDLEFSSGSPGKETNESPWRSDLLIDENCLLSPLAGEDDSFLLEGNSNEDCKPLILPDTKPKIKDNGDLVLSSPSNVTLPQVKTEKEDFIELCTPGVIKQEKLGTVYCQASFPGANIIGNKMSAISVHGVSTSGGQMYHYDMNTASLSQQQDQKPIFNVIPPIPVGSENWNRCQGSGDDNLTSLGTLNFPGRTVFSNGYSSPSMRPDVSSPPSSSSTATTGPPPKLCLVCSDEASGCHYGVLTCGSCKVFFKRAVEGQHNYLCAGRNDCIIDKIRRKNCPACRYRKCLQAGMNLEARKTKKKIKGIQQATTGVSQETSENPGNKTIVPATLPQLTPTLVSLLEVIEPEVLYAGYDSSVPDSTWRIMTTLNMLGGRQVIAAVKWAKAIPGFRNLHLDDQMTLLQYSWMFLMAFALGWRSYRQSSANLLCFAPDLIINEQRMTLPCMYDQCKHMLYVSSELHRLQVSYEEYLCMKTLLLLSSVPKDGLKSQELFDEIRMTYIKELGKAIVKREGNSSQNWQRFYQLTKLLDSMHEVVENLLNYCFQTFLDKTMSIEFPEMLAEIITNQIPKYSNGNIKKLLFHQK

[7] = biological target: Glucocorticoid receptor (Homo sapiens) (UniProt P04150); experiment: GR-EFC Redistribution (AID 451; calls by dose curve; also: potency is read from the fitted curve at half-maximal effect); details: CHO-K1 GR-EFC translocation, beta-gal luminescence, 2 h
Procedure, shortened: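 CHO-K1 cells stably expressing nuclear-localized β-gal enzyme acceptor and GR fused C-terminally to the enzyme donor fragment; ligand-driven nuclear translocation restores β-gal by complementation. Compounds titrated up to 46 uM final, 2 h at 37 °C; luminescence read.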

[8] = biological target: Mitogen-activated protein kinase 10 (Mus musculus) (UniProt Q61831); experiment: JNK3 AlphaScreen Assay (AID 530); details: JNK3 lysate, c-Jun phosphorylation; series mostly up to 57.1 µM;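 also: kinase came from lysate of stimulated human HepG2 cells; signal reports phosphorylation of biotinylated GST-cJun 1-79 at Ser73 with 10 µM ATP; % is scaled to controls: 0 for no effect and ±100 for the full control effect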
Procedure, shortened: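 Biotinylated GST-cJun(1-79) served as substrate for JNK3 in HepG2 lysates stimulated with IL-1beta and TNF-alpha. ATP was 10 uM final, pH 7.6. Ser73 phosphorylation was quantified by AlphaScreen (680 nm excitation).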

[9] = biological target: 3',5'-cyclic-AMP phosphodiesterase 4B (Homo sapiens) (UniProt Q07343); experiment: qHTS Assay for Inhibitors of PDE-IV (AID 607; active = well fitted activation curve with a large enough effect in the main read-out, with a control signal flat, not every such curve was filed as active; also: % of control where 0% means no effect); details: HEK293 ACTOne CNG channel cells, membrane potential fluorescence; series mostly up to 22.9 µM
3',5'-cyclic-AMP phosphodiesterase 4B (Homo sapiens), sequence (Q07343 whole entry, looked up): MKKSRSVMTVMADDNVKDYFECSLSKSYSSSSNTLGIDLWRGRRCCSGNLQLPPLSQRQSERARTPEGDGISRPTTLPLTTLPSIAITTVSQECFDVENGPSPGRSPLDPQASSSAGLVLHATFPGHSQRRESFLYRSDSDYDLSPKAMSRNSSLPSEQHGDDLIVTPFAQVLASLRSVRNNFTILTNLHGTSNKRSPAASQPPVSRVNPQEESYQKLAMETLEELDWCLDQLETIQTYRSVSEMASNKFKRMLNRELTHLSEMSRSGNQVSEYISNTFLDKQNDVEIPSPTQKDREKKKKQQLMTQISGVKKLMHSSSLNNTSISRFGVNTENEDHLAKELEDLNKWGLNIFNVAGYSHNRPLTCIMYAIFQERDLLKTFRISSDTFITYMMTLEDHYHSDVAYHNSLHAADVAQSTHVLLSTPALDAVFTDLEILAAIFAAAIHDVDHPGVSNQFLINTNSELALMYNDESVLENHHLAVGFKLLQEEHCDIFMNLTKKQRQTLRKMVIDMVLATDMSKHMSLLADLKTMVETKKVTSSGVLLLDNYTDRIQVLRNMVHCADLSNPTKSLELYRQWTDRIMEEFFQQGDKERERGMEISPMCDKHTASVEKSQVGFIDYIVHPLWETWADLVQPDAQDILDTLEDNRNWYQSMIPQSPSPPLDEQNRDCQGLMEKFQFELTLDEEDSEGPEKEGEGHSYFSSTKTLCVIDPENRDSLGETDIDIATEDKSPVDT
Procedure, shortened: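 The readout is membrane depolarisation from a cAMP-sensing CNG channel, detected with a potential dye at ex 535/em 590. Cells were HEK293-derived (endogenous PDE-IV) at 1000 cells/well, titrated up to 22.9 uM final.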

[10] = biological target: Cytochrome P450 3A4 (Homo sapiens) (UniProt P08684); experiment: qHTS Assay for Inhibitors and Substrates of Cytochrome P450 3A4 (AID 884; active = well fitted curve in the direction sought with a large enough effect; an effect the other way counts as inactive or inconclusive; also: potency is read from the fitted curve at half-maximal effect; nearly all actives have a fitted effect of over 50% in size); details: recombinant CYP3A4, Luciferin-PPXE luminescence; series mostly up to 57.1 µM
Cytochrome P450 3A4 (Homo sapiens), sequence (P08684 whole entry, looked up): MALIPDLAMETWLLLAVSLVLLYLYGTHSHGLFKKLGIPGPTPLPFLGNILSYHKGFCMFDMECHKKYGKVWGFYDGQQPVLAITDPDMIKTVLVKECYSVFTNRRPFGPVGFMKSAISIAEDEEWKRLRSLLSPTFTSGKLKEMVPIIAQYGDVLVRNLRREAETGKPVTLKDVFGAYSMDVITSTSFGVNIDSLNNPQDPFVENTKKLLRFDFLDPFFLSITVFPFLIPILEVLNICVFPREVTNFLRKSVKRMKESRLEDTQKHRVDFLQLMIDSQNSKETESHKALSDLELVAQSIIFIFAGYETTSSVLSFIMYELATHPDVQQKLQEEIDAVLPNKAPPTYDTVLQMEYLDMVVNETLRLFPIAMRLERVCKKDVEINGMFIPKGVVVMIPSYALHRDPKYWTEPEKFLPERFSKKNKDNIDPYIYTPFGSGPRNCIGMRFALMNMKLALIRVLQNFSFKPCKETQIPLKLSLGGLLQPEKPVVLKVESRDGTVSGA
Procedure, shortened: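 Luminescent readout of luciferin produced by CYP3A4 (20 nM) dealkylation of Luciferin-PPXE, 25 uM (its KM). NADPH-driven reaction ran 60 min at RT after 10 min compound preincubation; data scaled to 57 uM ketoconazole as 100% inhibition.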

[11] = biological target: Cytochrome P450 3A4 (Homo sapiens) (UniProt P08684); experiment: qHTS Assay for Activators of Cytochrome P450 3A4 (AID 885; active = well fitted curve in the direction sought with a large enough effect; an effect the other way counts as inactive or inconclusive; also: nearly all actives have a fitted effect of over 65% in size); details: recombinant CYP3A4, Luciferin-PPXE luminescence, 60 min; series mostly up to 57.1 µM
Procedure, shortened: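 Activators are scored by enhanced luminescence from CYP3A4 conversion of luciferin-PPXE (25uM, equal to KM) to luciferin, after 60 min at RT with an NADPH-regenerating system.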

[12] = Confirmation and Secondary Assay for Modulators of Hemoglobin Beta Chain Splicing at IVS2 654 locus (AID 910; active = well fitted curve in the direction sought with a large enough effect; an effect the other way counts as inactive or inconclusive; also: % of control where 0% means no effect); details: HeLa EGFP-654 splicing reporter, GFP fluorescence, 48 h; series mostly up to 38.3 µM
Procedure, shortened: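 HeLa cells stably carrying EGFP interrupted by mutant beta-globin IVS2-654 intron (CMV-driven) were treated with compound for 2 days at 37C; corrected splicing was scored as total peak GFP intensity per well (488 nm excitation, 500-520 nm emission).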

[13] = Confirmation and Secondary Assay for Modulators of Hemoglobin Beta Chain Splicing at IVS2 705 locus (AID 930; active = well fitted curve in the direction sought with a large enough effect; an effect the other way counts as inactive or inconclusive;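 also: HeLa cells stably expressing the EGFP-705 splicing reporter; GFP fluorescence per well restored by corrected splicing of the IVS2-705 intron in EGFP; % of control where 0% means no effect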); details: HeLa EGFP-705 splicing reporter, GFP fluorescence, 48 h; series mostly up to 38.3 µM
Procedure, shortened: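 HeLa cells stably carrying EGFP interrupted by mutant beta-globin intron 2 (IVS2-705) treated 2 days at 37C with compound; 500 nM antisense PNA as control. Correct splicing read as total peak GFP intensity per well by laser-scanning cytometry.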

[14] = qHTS Assay for Lipid Storage Modulators (AID 1519; calls by dose curve; also: potency is read from the fitted curve at half-maximal effect); details: Drosophila S3 cells, BODIPY lipid droplet/cell ratio, laser cytometry, cells loaded with oleic acid; for activity change, negative = inhibition: at 57.5 µM (top of the series)
Procedure, shortened: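 Cells seeded at 5,000 per well were treated with compounds over a concentration series and loaded with oleic acid (400 uM, as added). Lipid droplet fluorescence (488 nm excitation, 500-530 nm channel) was read by laser-scanning cytometry and normalized to 20 uM Triacsin C.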

[15] = biological target: Ubiquitin carboxyl-terminal hydrolase 1 (Homo sapiens) (UniProt O94782); experiment: Inhibitors of USP1/UAF1: Pilot qHTS (AID 504865; active = well fitted curve in the direction sought with a large enough effect; an effect the other way counts as inactive or inconclusive; also: nearly all actives have a fitted effect of over 35% in size; also: potency is read from the fitted curve at half-maximal effect); details: purified USP1/UAF1, Ub-rhodamine cleavage fluorescence; series mostly up to 54.9 µM
Ubiquitin carboxyl-terminal hydrolase 1 (Homo sapiens), sequence (O94782 whole entry, looked up): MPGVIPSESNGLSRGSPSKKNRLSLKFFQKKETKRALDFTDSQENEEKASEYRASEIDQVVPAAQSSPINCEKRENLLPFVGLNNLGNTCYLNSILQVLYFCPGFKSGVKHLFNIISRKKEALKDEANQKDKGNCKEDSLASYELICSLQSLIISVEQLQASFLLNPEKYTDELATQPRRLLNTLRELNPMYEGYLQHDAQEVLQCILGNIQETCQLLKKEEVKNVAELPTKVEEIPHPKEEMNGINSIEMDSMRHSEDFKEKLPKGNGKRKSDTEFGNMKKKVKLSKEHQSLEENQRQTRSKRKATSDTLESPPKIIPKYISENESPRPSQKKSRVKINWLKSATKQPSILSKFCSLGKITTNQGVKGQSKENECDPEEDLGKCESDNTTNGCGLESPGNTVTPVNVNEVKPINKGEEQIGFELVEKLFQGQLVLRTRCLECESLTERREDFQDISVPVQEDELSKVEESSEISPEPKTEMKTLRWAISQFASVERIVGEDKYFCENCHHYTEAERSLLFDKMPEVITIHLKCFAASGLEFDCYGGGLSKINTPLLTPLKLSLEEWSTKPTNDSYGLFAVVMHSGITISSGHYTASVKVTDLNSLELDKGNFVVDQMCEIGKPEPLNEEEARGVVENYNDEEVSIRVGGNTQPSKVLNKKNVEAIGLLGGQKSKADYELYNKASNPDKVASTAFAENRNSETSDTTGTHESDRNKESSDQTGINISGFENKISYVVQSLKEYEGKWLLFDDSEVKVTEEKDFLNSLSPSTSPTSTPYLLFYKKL
Procedure, shortened: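 Kinetic fluorescence assay: 1nM USP1/UAF1, 15 min compound preincubation, then 150nM Ub-Rho; 480/540 nm.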

[16] = biological target: Cytochrome P450 2C19 (Homo sapiens) (UniProt P33261); experiment: qHTS Assay for Inhibitors and Substrates of Cytochrome P450 2C19 (AID 899; active = well fitted curve in the direction sought with a large enough effect; an effect the other way counts as inactive or inconclusive; also: potency is read from the fitted curve at half-maximal effect; nearly all actives have a fitted effect of over 60% in size); details: recombinant CYP2C19, luciferin-H EGE luminescence; series mostly up to 57.1 µM
Cytochrome P450 2C19 (Homo sapiens), sequence (P33261 whole entry, looked up): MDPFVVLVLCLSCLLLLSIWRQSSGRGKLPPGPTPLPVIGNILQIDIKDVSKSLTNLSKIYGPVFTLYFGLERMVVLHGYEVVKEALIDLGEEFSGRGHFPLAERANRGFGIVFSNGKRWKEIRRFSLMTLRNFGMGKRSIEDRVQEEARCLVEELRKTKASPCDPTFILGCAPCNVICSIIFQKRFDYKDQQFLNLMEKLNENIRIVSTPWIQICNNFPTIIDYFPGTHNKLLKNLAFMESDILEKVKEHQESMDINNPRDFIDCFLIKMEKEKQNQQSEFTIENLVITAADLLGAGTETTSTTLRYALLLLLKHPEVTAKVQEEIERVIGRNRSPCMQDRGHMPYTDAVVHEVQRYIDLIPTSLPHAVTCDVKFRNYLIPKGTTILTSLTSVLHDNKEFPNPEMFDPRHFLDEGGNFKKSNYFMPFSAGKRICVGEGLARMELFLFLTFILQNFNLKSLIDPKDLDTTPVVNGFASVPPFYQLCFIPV
Procedure, shortened: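 Human CYP2C19 (5nM) with Luciferin-H EGE at 10uM (its KM) in 50mM KPO4 was preincubated with compound for 10 min at 37C. NADPH regeneration started a 60 min 37C reaction. Luciferin was read by luminescence, normalized to 57uM ketoconazole.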

[17] = biological target: Cytochrome P450 2D6 (Homo sapiens) (UniProt P10635); experiment: qHTS Assay for Inhibitors and Substrates of Cytochrome P450 2D6 (AID 891; active = well fitted curve in the direction sought with a large enough effect; an effect the other way counts as inactive or inconclusive; also: potency is read from the fitted curve at half-maximal effect; nearly all actives have a fitted effect of over 60% in size); details: recombinant CYP2D6, luciferin-ME EGE luminescence; series mostly up to 57.1 µM
Cytochrome P450 2D6 (Homo sapiens), sequence (P10635 whole entry, looked up): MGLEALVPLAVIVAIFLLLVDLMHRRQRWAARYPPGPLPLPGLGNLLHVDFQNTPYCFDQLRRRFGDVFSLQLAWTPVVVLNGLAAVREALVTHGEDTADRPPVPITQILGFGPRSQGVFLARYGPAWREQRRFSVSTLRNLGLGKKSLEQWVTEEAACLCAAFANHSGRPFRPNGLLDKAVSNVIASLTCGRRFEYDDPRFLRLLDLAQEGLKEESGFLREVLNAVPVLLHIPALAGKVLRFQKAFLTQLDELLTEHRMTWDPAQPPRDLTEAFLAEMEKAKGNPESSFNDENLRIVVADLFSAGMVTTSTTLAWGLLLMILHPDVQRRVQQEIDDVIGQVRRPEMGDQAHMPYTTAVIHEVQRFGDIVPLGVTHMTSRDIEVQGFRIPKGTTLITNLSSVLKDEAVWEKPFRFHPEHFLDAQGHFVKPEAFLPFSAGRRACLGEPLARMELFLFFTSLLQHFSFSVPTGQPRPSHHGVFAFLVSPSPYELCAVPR
Procedure, shortened: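 Luminescent read-out of luciferin formed by 5 nM human CYP2D6 demethylating 30 uM Luciferin-ME EGE (Km level) over 60 min at room temperature after NADPH regeneration addition. Data normalized to full inhibition by 1.43 uM quinidine.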

[18] = measured here: cell count channel max response
[19] = measured here: lipid channel max response

COc1ccc2[nH]cc(CCNc3ncncc3-c3ccccc3CN(C)C)c2c1
active: Potency [3] 20 µM | Potency [10] 0.631 µM
-0.105%: max response [14, 18]
inactive: Potency [1] > 11.4 µM | activity change, negative = inhibition [2] -7.44% | activity change, negative = inhibition [4] -7.95% | activity, negative = inhibition [5] 0.332% | Potency [6] > 46 µM | Potency [7] > 46 µM | Potency [8] | Potency [9] | Potency [11] | Potency [12] | outcome [13] | activity change, negative = inhibition [14] 2.99% | Potency [15]
4.99%: max response [14, 19]

Cc1cccc(CNc2cc(-c3ccc(C(=O)N(C)C)cc3)ncn2)c1
0.996%: max response [14, 18]
inactive: Potency [1] > 11.4 µM | activity change, negative = inhibition [2] -7.22% | activity change, negative = inhibition [4] 13.4% | activity, negative = inhibition [5] -2.64% | Potency [6] > 46 µM | Potency [7] > 46 µM | Potency [8] | Potency [11] | Potency [12] | outcome [13] | activity change, negative = inhibition [14] 0.763% | Potency [15]
active: Potency [3] 15.8 µM | Potency [10] 3.16 µM
1.9%: max response [14, 19]

COc1ccccc1-c1ccc2ncnc(N(C)C)c2c1
inactive: Potency [1] > 11.4 µM | activity change, negative = inhibition [2] -19.5% | activity change, negative = inhibition [4] -2.93% | activity, negative = inhibition [5] -12.7% | Potency [6] > 46 µM | Potency [7] > 46 µM | Potency [8] | Potency [11] | outcome [13] | activity change, negative = inhibition [14] 4.68%
-7.7%: max response [14, 19]
-12.6%: max response [14, 18]
active: Potency [3] 1.26 µM | Potency [10] 5.01 µM | Potency [16] 0.501 µM

COc1ccc(C(=O)N2CCC3(CCN(C(=O)Nc4cccc(F)c4)CC3)CC2)cc1
22%: max response [14, 19]
inactive: Potency [1] > 11.4 µM | activity change, negative = inhibition [2] -28.3% | Potency [3] | activity change, negative = inhibition [4] 7.36% | activity, negative = inhibition [5] -5.59% | Potency [7] > 46 µM | Potency [8] | Potency [9] | activity change, negative = inhibition [14] 6.16%
13.8%: max response [14, 18]

c1ccc2c(Nc3ccncc3)nc(-c3ccoc3)nc2c1
active: Potency [1] 7.37 µM | Potency [3] 0.158 µM | Potency [10] 1.26 µM | Potency [15] 44.7 µM
inactive: activity change, negative = inhibition [2] -7.11% | activity change, negative = inhibition [4] -19.5% | activity, negative = inhibition [5] 3.23% | Potency [6] > 46 µM | Potency [7] > 46 µM | Potency [8] | Potency [11] | Potency [12] | outcome [13] | activity change, negative = inhibition [14] 14.9%
5.31%: max response [14, 18]
22.2%: max response [14, 19]

CS(=O)(=O)N1CCC[C@@]2(CCN(C(c3ccccc3)c3ccccc3)C2)C1
-82.6%: max response [14, 19]
-26.7%: max response [14, 18]
inactive: Potency [1] > 11.4 µM | activity change, negative = inhibition [2] 5.41% | activity change, negative = inhibition [4] -7.94% | activity, negative = inhibition [5] 1.66% | Potency [7] > 46 µM | Potency [8] | Potency [9] | Potency [11]
active: Potency [3] 25.1 µM | Potency [17] 3.98 µM | Potency [14] 7.94 µM

Source: PubChem BioAssay (NCATS)
